Measurements: PubChem BioAssay (Tox21)
Inconclusive results are not listed. Where a call stands in place of a potency, no number is given. The source made the active and inactive calls. The call rests on the fitted dose curve; in most records, active means well fitted activation curve with a large enough effect in the repeat runs; inconclusive means weak or mixed curves; inactive means flat fitted curve, though single readings scatter.

Experiment: A CellTox Green Cytotoxicity Assay to monitor cytotoxicity in HEK293 cells - 32 hour (AID 1224881); further: nearly all actives have a fitted effect of over 40% in size
Details: CellTox Green fluorescence; series mostly up to 76.8 µM
Source text: National Center for Advancing Translational Sciences [NCATS]
NIH Chemical Genomics Center [NCGC]
U.S. Environmental Protection Agency [EPA]
National Institutes of Environmental Health Sciences [NIEHS]
National Toxicology Program [NTP]
Cell-based models are critical for drug discovery. Determining the natural cytotoxic effects resulting from test compounds is an essential research activity. A CellTox Green Cytotoxicity Assay to monitor cytotoxicity in real time of continues cell culture during 40 hours of the compound treatment was used to screen Tox21 10K library compounds in Hek293 cells. CellTox Green Cytotoxicity Assay is a nonlytic, homogeneous, biofluorescent method to measure cytotoxicity in cell culture after experimental manipulation. The assay system uses a proprietary asymmetric cyanine dye that is excluded from viable cells but preferentially stains the dead cell's DNA. […] Viable cells produce no appreciable increases in fluorescence. Therefore, the fluorescence signal produced by the binding interaction with dead cell DNA is proportional to cytotoxicity.
The mixture of Hek293 cell suspension and reagents were dispensed at 600cells/6 ul/well in 1536-well tissue culture treated black solid bottom plates using a Multidrop dispenser. After the assay plates were incubated at a 37 C/5% CO2 incubator for 5 hours, 23 nL of compounds dissolved in DMSO, positive and negative controls was transferred to the assay plate by a pintool work station. The plates were incubated at 37 C for 40 hours. The fluorescence intensity were measured at 0h, 8h, 16h, 24h, 32h and 40h time points using ViewLux plate reader during compound treatment.
Potency means the concentration at half of the fitted maximal effect.

SMILES | Potency | cytotoxicity increase
O=C(O)c1ccccc1-n1cc(C(=O)O)c(=O)c2cc(Nc3c(F)cc(F)cc3Cl)c(Cl)cc21 | inactive | 
CCc1cnc(C(=O)O)c(C(=O)O)c1 | inactive | 
O=C(Cl)c1ccc(F)c(Cl)c1 | inactive | 
CCC(=O)O[C@]1(C(=O)COC)[C@@H](C)C[C@H]2[C@@H]3CCC4=CC(=O)C=C[C@]4(C)C3(F)[C@@H](O)C[C@@]21C (stereo not given in full) | inactive | 
C=Cc1ccc(C=C)cc1 | inactive | 
C[C@@H](O)[C@H]1C(=O)N2C(C(=O)O)=C(S[C@@H]3CN[C@H](CNS(N)(=O)=O)C3)[C@H](C)[C@H]12 | inactive | 
CC(=O)CC/C=C(\C)CC/C=C(\C)CC/C=C(\C)CCC=C(C)C | inactive | 
O=C(O)CCc1nc2ccccc2[nH]1 | inactive | 
CC(C)(C)NCC(O)COc1ccc(NC(=O)NC2CCCCC2)cc1 (stereo not given) | inactive | 
Cc1ccc2ccccc2c1[N+](=O)[O-] | inactive | 
O=P(c1ccccc1)(c1ccccc1)c1ccccc1 | inactive | 
Cc1cc(N)n(-c2ccccc2)n1 | inactive | 
NC(=O)c1cc[n+](CC2=C(C(=O)[O-])N3C(=O)[C@@H](NC(=O)Cc4cccs4)[C@H]3SC2)cc1 | inactive | 
CC(C)=CCCC(C)C=O (stereo not given) | inactive | 
O=S(=O)(O)c1cc(Cl)c(Cl)cc1Cl | inactive | 
O=C(O)c1cccc(C(=O)O)c1C(=O)O | inactive | 
CCCCCCCCCCCCSC#N | inactive | 
Clc1cccc(C(c2ccc3nc[nH]c3c2)n2ccnc2)c1 (stereo not given) | inactive | 
C/C(=C(\CCO)SS/C(CCO)=C(\C)N(C=O)Cc1cnc(C)nc1N)N(C=O)Cc1cnc(C)nc1N | inactive | 
CC(=O)S[C@H](C(=O)N[C@H]1Cc2ccccc2[C@H]2CCC[C@@H](C(=O)O)N2C1=O)C(C)C | inactive | 

SMILES | Potency | cytotoxicity increase
N#C[C@@H]1CC(F)(F)CN1C(=O)CNC1CC2CCC(C1)N2c1ncccn1 (stereo not given in full) | inactive | 
CC(C)Cc1nccs1 | inactive | 
CCCCCCCCCCCCCCCCCCCl |  | 3.09% [at 6.97 µM] (inactive)
Cc1ccc(Cl)c(OCC(O)CNC(C)(C)C)c1 (stereo not given) | inactive | 
O=Cc1ccc([N+](=O)[O-])cc1 | inactive | 
CC(C)CCCCCOC(=O)CS | inactive | 
CCCCCCCCCC(C)C=O (stereo not given) | 21.9 µM (active) | 
OCCCO | inactive | 
CCC(CC)C(=O)O | inactive | 
CCc1c(C)[nH]c2c1C(=O)C(CN1CCOCC1)CC2 (stereo not given) | inactive | 
CC(O)C(C)O (stereo not given) | inactive | 
CC(=O)c1cccnc1 | inactive | 
CCCC1CCCC(=O)O1 (stereo not given) | inactive | 
S=c1[nH][nH]c(=S)s1 | inactive | 
CCc1ccc(C(=O)C(C)CN2CCCCC2)cc1 (stereo not given) | inactive | 
O=Cc1ccc(Cl)c([N+](=O)[O-])c1 | inactive | 
CC/C=C/CCO | inactive | 
CCCCC(CC)COCCC#N (stereo not given) | inactive | 
O=C(O)CNc1ccccc1 | inactive | 
Cc1c(N=C=O)cccc1N=C=O | inactive | 
